# Insulin prom inh = inhibitors of insulin promoter-driven GFP, primary screen, imaging, TRM-6 cells (human fetal islet line), eGFP reporter, cell count. reporter expression induced with tamoxifen. inhibition, % at 2 µM. 0.9% of 130,000 active. AID 1273, 2008;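 active = inhibition above the mean plus 3 SD, with well images judged a real hit on visual review, cut at about 60% in these data, passing the limit was not always enough; inconclusive = inhibition over the cutoff but images rejected on review; inactive = inhibition not above the cutoff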
# PERK inh = block of dimerizer-induced PERK translation repression, primary screen, PERK inhibitor project, CHO PERK-DD cells, SEAP luminescence, HTS; Eukaryotic translation initiation factor 2-alpha kinase 3 (Homo sapiens), Q9NZJ5; CHO PERK-DD fusion, SEAP luminescence translation reporter; inhibition, % at 5.6 µM; 0.17% of 220,000 active;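 active = inhibition above the mean inhibition of all tested compounds plus 3 SD, set separately per screening campaign, cut at about 2.9% in these data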;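 note: PERK kinase domain activated by AP20187 dimerizer at 100 nM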
# Target sequence (Q9NZJ5 whole entry, looked up, the tested form may be a part): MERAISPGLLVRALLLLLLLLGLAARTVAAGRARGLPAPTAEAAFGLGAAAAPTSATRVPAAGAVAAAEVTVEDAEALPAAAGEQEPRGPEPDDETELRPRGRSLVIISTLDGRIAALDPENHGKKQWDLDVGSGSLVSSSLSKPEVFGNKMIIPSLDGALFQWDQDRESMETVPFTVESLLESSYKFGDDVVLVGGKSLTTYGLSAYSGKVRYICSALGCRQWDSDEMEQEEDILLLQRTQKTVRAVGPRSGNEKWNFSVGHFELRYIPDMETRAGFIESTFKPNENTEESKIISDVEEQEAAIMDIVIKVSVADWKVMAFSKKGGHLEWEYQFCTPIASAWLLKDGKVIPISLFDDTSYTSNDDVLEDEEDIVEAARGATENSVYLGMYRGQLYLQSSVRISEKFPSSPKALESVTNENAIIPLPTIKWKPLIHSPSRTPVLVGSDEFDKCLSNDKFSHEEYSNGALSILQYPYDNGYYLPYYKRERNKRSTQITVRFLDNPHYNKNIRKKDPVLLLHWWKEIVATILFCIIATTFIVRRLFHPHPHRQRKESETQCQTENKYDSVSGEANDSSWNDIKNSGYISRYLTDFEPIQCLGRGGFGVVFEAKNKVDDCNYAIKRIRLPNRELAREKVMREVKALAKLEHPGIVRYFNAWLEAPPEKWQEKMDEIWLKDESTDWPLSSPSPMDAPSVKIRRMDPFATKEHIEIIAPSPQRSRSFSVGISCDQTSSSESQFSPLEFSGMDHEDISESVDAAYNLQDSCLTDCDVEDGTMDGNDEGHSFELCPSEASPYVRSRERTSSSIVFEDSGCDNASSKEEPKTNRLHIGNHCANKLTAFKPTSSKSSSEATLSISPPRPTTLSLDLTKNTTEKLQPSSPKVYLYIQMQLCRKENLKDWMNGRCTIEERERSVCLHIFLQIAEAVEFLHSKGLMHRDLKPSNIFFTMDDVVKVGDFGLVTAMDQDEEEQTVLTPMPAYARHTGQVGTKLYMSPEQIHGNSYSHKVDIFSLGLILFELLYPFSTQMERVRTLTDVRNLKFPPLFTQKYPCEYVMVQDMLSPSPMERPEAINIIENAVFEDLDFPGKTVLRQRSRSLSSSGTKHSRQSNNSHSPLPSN
# Autophagy HCS = autophagy modulators in MEF cells, primary screen, imaging, high-content, MEF GFP-LC3 | AID 463193, 2010 | calls only at 10 µM (by protocol) | 0.98% of 190,000 active | MEF GFP-LC3 puncta imaging; test concentration mostly 10 µM;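 active = percentage of spot-positive cells more than 3 SD above its plate mean, without a fluorescence outlier flag or 80% toxicity; inconclusive = no clear call, values can overlap the other calls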
# eIF4E-4G inh = eIF4E–eIF4G protein interaction inhibitors, primary screen, biochemical, uHTS, TR-FRET, eIF4GI fragment | Eukaryotic translation initiation factor 4E (Mus musculus) + Eukaryotic translation … | TR-FRET eIF4E-eIF4GI(517-606) binding, 2 h | inhibition, % at 21.7 µM | 0.37% of 220,000 active | AID 782, 2007;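 active = inhibition above about 30%, limit read from the data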
# Ins promoter up = insulin promoter activators in MIN6 cells, imaging, high-content screening, mouse beta cells; MIN6 insulin promoter-GFP reporter; stronger effect = higher value; z-score at 5 µM; 0.3% of 190,000 active;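 active = z-score above 3 at 5 µM with at least 500 cells counted in the well; inconclusive = wells under 500 cells, flagged as cytotoxic or low count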
# Hits are given with their value; i = inactive; ? = inconclusive; nt = not tested or not shown; + = active, no number; [ ] = remark or other dose. The list is not random: actives were taken first. Their share in the collection is about 2%.
SMILES,Insulin prom inh,PERK inh,Autophagy HCS,eIF4E-4G inh,Ins promoter up
O=C(Nc1cccc(Cl)c1)NC1CCCCC1,nt,i,i,i,i
COc1ccc(-c2nc(/C=C3\C(C)=Nc4ccccc43)c(O)o2)cc1,nt,i,+,i,i
Nc1ccc(S(=O)(=O)N2CCCc3ccccc32)cc1,nt,i,i,62,i
CC(=O)Nc1nc2ccccc2n1CCN1CCOCC1,i,i,i,i,i
Cn1nnnc1SCC1=C(C(=O)O)N2C(=O)C(NC(=O)Cn3nc(C(F)F)cc3C3CC3)C2SC1 (centres undefined),i,i,+,i,i
CCCc1cc(-n2ccnc2)n2c(nc3ccccc32)c1C#N,i,i,i,i,5.5
CC1(C)CC(=O)c2ccc(OCc3ccc([N+](=O)[O-])cc3)cc2O1,nt,i,nt,34,i
CCCCNC(=O)CCc1nc2cccnc2n1Cc1ccc(OC)cc1,83,i,i,i,nt
Cc1cc(C)c2c(N)c(C(=O)c3ccc(Cl)cc3)sc2n1,72,i,i,i,i
O=C(c1nn2cccnc2c1Cl)N1CCN(c2ccccc2)CC1,i,i,+,i,i
O=C(Nc1nc2ccccc2n1CCN1CCOCC1)c1cn(-c2ccccc2)nc1-c1ccccc1,nt,i,+,i,i
Cc1c(N)c(C(C)(C)C)cc(C(C)(C)C)c1[N+](=O)[O-],i,i,i,i,i
COc1ccc(Cl)cc1N1C(=O)/C(=C\c2sccc2C)N=C1SCC(=O)NC1CC1,nt,i,i,i,nt
CC(=O)C1C(c2ccc(F)cc2)c2c(noc2C)CC1(C)O (centres undefined),nt,i,nt,95.6,i
CC(C)N(C(=O)C[n+]1ccc(/C=N/O)cc1)C(C)C,nt,i,i,i,nt
Cc1cc(N=Nc2ccccc2)c(NCC(O)C(O)C(O)CO)cc1C (centres undefined),82,i,i,i,i
CC1CCCC(C)N1C(=O)Nc1cccc(Cl)c1 (centres undefined),nt,2.9,i,i,i
COc1cc2c(cc1OC)-c1cc(NCc3ccccn3)nc(=O)n1CC2,nt,i,i,88,i
CCOC(=O)Cc1c(C)nc2c(-c3ccccc3)c(C)[nH]n2c1=O,i,3.0,i,i,nt
O=C1/C(=N\S(=O)(=O)c2cccs2)C([n+]2cccc(Cc3ccccc3)c2)=C([O-])c2ccccc21,nt,i,nt,i,6.8
Cc1ccc(/C=C/C(=O)NCc2ccco2)o1,i,i,i,i,i
Cn1cc(/C=C2\SC(=O)N(c3ccccc3)C2=O)c2ccccc21,nt,i,+,i,i
O=C(COC(=O)c1cc(S(=O)(=O)N2CCOCC2)ccc1O)NCC1CCCO1 (centres undefined),i,i,i,i,3.8
COc1cc(Cl)cc(/C=N/NC(N)=O)c1O,i,i,i,i,i
O=c1cc(N2CCCCC2)c(-c2ccccc2)nn1Cc1c(Cl)cccc1Cl,i,i,i,i,nt
SMILES,Insulin prom inh,PERK inh,Autophagy HCS,eIF4E-4G inh,Ins promoter up
COCC(=O)Nc1ccc(S(=O)(=O)NCCc2ccccc2)cc1,100,i,i,i,i
Cc1ccc(CCNC(=O)CNC(=O)c2cccs2)cc1,nt,i,i,i,i
CCC(c1nc2ccccc2c(=O)n1CCCn1ccnc1)N1C(=O)c2ccccc2C1=O (centres undefined),i,i,i,i,i
Cn1ccc(C(=O)Oc2ccc(C(=O)Nc3ccc(F)cc3F)cc2)n1,i,i,i,i,i
COc1ccc(S(=O)(=O)O/N=C2\CCCc3ccccc32)cc1,i,i,i,i,nt
O=C(Nc1cccc(S(=O)(=O)N2CCOCC2)c1)c1ccc2c(=O)n3c(nc2c1)CCCCC3,i,i,i,i,i
O=C(NC(=S)Nc1ccc(S(=O)(=O)Nc2ncccn2)cc1)c1ccc(Br)cc1,nt,i,i,i,i
CCCN(CCC)S(=O)(=O)c1ccc(NC(=O)COc2ccccc2)cc1,i,i,i,i,i
CCc1ccccc1S(=O)(=O)Cc1ccc(C(=O)N2CCN(c3ccccc3OC)CC2)o1,nt,i,+,i,i
CC1CC(C)(C)Nc2ccc(N=O)cc21 (centres undefined),i,i,+,i,4.12
CCOc1ccc(N2C(=O)CC(NCc3ccc(F)cc3)C2=O)cc1 (centres undefined),i,i,+,i,i
COC(=O)CSc1nc2ccc(NC(=O)c3ccccc3C(=O)N3CCOCC3)cc2s1,nt,i,i,i,i
Cc1ccc(-n2c(C)cc(C(=O)COc3c(CO)cc(F)cc3CO)c2C)cc1C,i,i,i,i,nt
Cc1ccc(C)c(S(=O)(=O)NCc2ccc(C(=O)N3CC(C)OC(C)C3)cc2)c1 (centres undefined),i,i,i,i,nt
CC(/C=N/NC(=O)c1ccncc1)=C\c1ccc(C(C)C)cc1,i,i,i,i,3.2
c1cc(CNC23CC4CC(CC(C4)C2)C3)ccn1,i,i,i,i,i
CCC1CCCCN1C(=O)CSc1nc2c(cnn2-c2ccc(C)cc2)c(=O)[nH]1 (centres undefined),nt,3.2,i,i,i
COc1ccccc1CNc1nc2nc(C)c(C)c(=O)n2[nH]1,nt,i,i,i,i
COc1nnc(-c2ccc(N3CCCCC3)c(N)c2)c2ccccc12,i,i,i,nt,nt
CCOC(=O)c1cc(-c2ccccc2)n(CC(=O)O)c1C,i,i,+,i,i
CN(C)CC(O)COC(c1ccccc1)c1ccccc1 (centres undefined),i,i,i,i,i
O=C(NCc1ccco1)c1cc2nc(-c3ccc4c(c3)OCO4)cc(C(F)(F)F)n2n1,i,i,i,i,i
CCN(CC)S(=O)(=O)c1cccc(NC(=O)c2ccccc2Br)c1,77,i,i,i,i
CCN1C(=O)C(O)(C2COC(C)(C)CC2=O)c2cc(Br)ccc21 (centres undefined),i,i,+,i,nt
Cc1ccc(NC(=O)CN(C)C(=O)CSc2nncn2C)cc1,i,i,i,i,i
SMILES,Insulin prom inh,PERK inh,Autophagy HCS,eIF4E-4G inh,Ins promoter up
Nc1cc(C(=O)O)c(Oc2ccc(Cl)cc2Cl)cc1C(=O)O,67,i,i,i,i
Cc1cc(NC(=O)/C(C#N)=C/c2ccco2)n(-c2ccccc2)n1,nt,i,i,i,i
Cc1cc2nc3c(=O)[nH]c(=O)[nH]c3nc2c([N+](=O)[O-])c1N,nt,i,i,50,nt
CCC(=O)Nc1cccc(NC(=O)c2ccccc2Br)c1,nt,i,i,i,i
CCOc1ccc(CNn2nnnc2N)cc1,i,i,i,i,i
CC1CCN(c2c(NCc3ccc(C(=O)N4CCc5ccccc54)cc3)c(=O)c2=O)CC1,nt,i,+,i,i
CC(=O)/C(=N\Nc1ccc(C)cc1)Sc1nncn1C,i,i,+,i,i
CC(C)(C)N1CCC1CN (centres undefined),nt,4.5,nt,i,nt

# Screening results (PubChem BioAssay)
